This is an account of results in PubChem BioAssay (NCATS).

Inconclusive results are not listed. Active and inactive are the calls of the source. Calls come from the whole dose curve; as a rule, active = well fitted inhibition curve with a large enough effect; inconclusive = small, poorly fitted or top-dose-only effect; inactive = flat fitted curve, though single readings scatter.

The test deals with CRL-7250. Description: qHTS assay to identify novel small-molecules to repurpose for Merkel cell carcinoma treatment (AID 1296009). Note: nearly all actives have a fitted effect of over 60% in size. The conditions noted are these: MCC and control cell lines, CellTiter-Glo viability, 72 h; series mostly up to 44.8 µM. The gist of the method: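 CellTiter-Glo luminescence after 72 hr compound exposure at 37 degree celsius gave cell viability. Libraries NPC and MIPE were run as 8- and 11-point dose responses; RLUs normalized to DMSO (negative) and no-cell (cytotoxicity) controls.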
Regarding `O[C@@H]1CO[C@H]2[C@@H]1OC[C@@H]2O`, the outcome was inactive.

Regarding `NC(=O)c1cn(Cc2c(F)cccc2F)nn1`, the call was inactive.

Take `O=C1CCC(N2C(=O)c3ccccc3C2=O)C(=O)N1` (stereo not given): the result was inactive.

On to `NNCCc1ccccc1`, for which the compound was called inactive.

Consider `CCC1C(=O)OCC1Cc1cncn1C` (stereo not given), for which the call was inactive.

`NC12CC3CC(CC(C3)C1)C2`: the outcome was inactive.

For the compound `CCN(CC)C(=S)SSC(=S)N(CC)CC`, the result was inactive.

Consider `CN1CCC(=C2c3ccccc3C=Cc3ccccc32)CC1`, for which the compound was classed as inactive.

Turning to `CCOc1ccc2ccccc2c1C(=O)N[C@@H]1C(=O)N2[C@@H]1SC(C)(C)[C@@H]2C(=O)O`, the result was inactive.

Take `CCCCc1ncc(/C=C(\Cc2cccs2)C(=O)O)n1Cc1ccc(C(=O)O)cc1`: the compound was classed as inactive.

As to `CN(CCOc1ccc(NS(C)(=O)=O)cc1)CCc1ccc(NS(C)(=O)=O)cc1`, the compound was classed as inactive.

For the compound `CN(C)CCc1c[nH]c2ccc(C[C@H]3COC(=O)N3)cc12`, the compound was called inactive.

For the compound `CC12CC3CC(C)(C1)CC(N)(C3)C2`, the result was inactive.

As to `Cc1nc(-c2ccc(OCC(C)C)c(C#N)c2)sc1C(=O)O`, the call was inactive.

In the case of `Cc1cnc(C(=O)NCCc2ccc(S(=O)(=O)NC(=O)NC3CCCCC3)cc2)cn1`, the compound was classed as inactive.

In the case of `CC(C)(C(=O)O)c1ccc(C(O)CCCN2CCC(C(O)(c3ccccc3)c3ccccc3)CC2)cc1` (stereo not given), the compound was classed as inactive.

In the case of `C1N2CN3CN1CN(C2)C3`, the call was inactive.

With `COc1cc(C(C)=O)ccc1OCCCN1CCC(c2noc3cc(F)ccc23)CC1`, the compound was classed as inactive.

In the case of `CN(C)C(=N)N=C(N)N`, the compound was classed as inactive.

Regarding `C[C@H]1c2cccc(O)c2C(O)=C2C(=O)[C@]3(O)C(O)=C(C(N)=O)C(=O)[C@@H](N(C)C)[C@@H]3[C@@H](O)[C@@H]21`, the compound was called inactive.
